Results filed as inconclusive are left out. Activity calls are given as the source filed them. Calls follow the shape of the dose curve; as a rule, active = well fitted activation curve with a large enough effect; inconclusive = small, poorly fitted or top-dose-only effect; inactive = no such curve, though single readings can be large or run the other way.
These compounds were tested against Relaxin receptor 1 (Homo sapiens) (UniProt Q9HBX9) (assay: qHTS Assay for Agonists of the Relaxin Receptor RXFP1: RXFP1 Hit Validation). Conditions: HEK293T-RXFP1 cAMP TR-FRET, 30 min; series mostly up to 115 µM; activation: at the top concentration.
Relaxin receptor 1 (Homo sapiens), sequence (Q9HBX9 whole entry, looked up): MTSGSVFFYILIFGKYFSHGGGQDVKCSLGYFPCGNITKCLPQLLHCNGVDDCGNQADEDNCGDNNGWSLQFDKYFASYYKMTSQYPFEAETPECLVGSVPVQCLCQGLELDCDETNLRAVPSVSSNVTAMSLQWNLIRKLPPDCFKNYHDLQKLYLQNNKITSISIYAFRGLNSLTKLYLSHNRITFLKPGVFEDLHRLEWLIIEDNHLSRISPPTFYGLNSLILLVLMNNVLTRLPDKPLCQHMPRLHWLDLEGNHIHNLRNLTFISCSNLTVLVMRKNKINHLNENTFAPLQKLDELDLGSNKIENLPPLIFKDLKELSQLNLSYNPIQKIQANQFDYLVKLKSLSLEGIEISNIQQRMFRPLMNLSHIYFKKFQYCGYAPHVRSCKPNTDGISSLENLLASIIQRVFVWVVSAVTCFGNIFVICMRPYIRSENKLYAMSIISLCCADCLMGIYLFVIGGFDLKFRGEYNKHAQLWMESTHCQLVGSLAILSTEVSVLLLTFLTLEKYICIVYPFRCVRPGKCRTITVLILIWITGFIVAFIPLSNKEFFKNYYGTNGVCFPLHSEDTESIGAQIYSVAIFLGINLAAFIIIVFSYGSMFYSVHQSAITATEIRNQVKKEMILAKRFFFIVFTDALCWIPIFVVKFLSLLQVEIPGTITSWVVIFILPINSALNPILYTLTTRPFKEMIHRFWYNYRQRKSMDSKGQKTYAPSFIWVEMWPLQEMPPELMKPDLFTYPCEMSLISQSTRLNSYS
Description: NIH Chemical Genomics Center [NCGC] NIH Molecular Libraries Probe Production Centers Network [MLPCN] MLPCN Grant: R03 MH085705-01A1 Assay Submitter (PI): Alexander Agoulnik NCGC Assay Overview: The relaxin hormone is involved in the variety of biological functions in normal tissues and diseases. The role of relaxin is well-established in female reproduction and parturition, mammary gland and endometrial development, maintenance of myometrial quiescence during pregnancy. Relaxin signaling through its G protein-coupled receptor (GPCR) RXFP1 results in ECM remodeling through regulation of collagen deposition, cell invasiveness, proliferation and overall tissue homeostasis. […] Recombinant human relaxin (rhRlx) is currently being tested in clinical trials as a protective agent in congestive heart failure, in treating severe preeclampsia, and as an anti-fibrotic agent in systemic sclerosis. Upon relaxin binding RXFP1 activation leads to the activation of adenylate cyclase (AC) via Gs. cAMP will activate PKA, which phosphorylates many signaling proteins. Thus, detection of cAMP increase is an easy and reliable indication of relaxin receptor activation. To screen for agonists of the relaxin receptor, a HEK293T cell line stably transfected with RXFP1 was used. RXFP1 activation was assayed by changes in cAMP levels as detected with a time-resolved fluorescence energy transfer (TR-FRET) cAMP detection kit.
NCGC Assay Protocol Summary: This is a cell-based assay for cAMP second messenger response to screen for agonists of the RXFP1 receptor. The assay was conducted in the presence of a PDE4 inhibitor (Ro 20174). The cells were lysed and the cAMP levels were measured with a TR-FRET cAMP kit. Presence of cAMP in the cell lysate disrupts binding between the cryptate-labeled anti-cAMP and d2-labeled cAMP pair, leading to a decrease in the TR-FRET signal. Data were normalized to the controls for basal activity (buffer only) and 100% activity (29 nM porcine relaxin). The EC50 values were determined from concentration-response data modeled with the standard Hill equation 1536-well assay protocol for the HEK293 RXFP1 cAMP assay: (1) Add 3 ul HEK293 RXFP1 cell culture. 2000 cells/well in DMEM/F12, 10% FBS, 1x Pen/Strep (dispensed offline with MultiDrop Combi). (2) Incubate 16-24 hr at 37C, 5% CO2. (3) Add 1 ul 400uM Ro20174 in DPBS, 0.05% BSA, 0.005% Tween 20. (3) Add 23 nl compounds in DMSO solution. Final concentration was 0.5 - 58 uM. (4) Incubate 30 min at 37C, 5% CO2. (5) Add 1 ul cAMP-d2 in lysis buffer (HTRF cAMP HiRange kit, CisBio). (6) Add 1 ul anti-cAMP antibody-cryptate in lysis buffer (HTRF cAMP HiRange kit, CisBio). (7) Incubate 30 min at room temperature. […] Keywords: relaxin, RXFP1, RXFP2, G-protein coupled receptor, cAMP, agonist, high throughput screening, MLSMR, MLSCN, NIH Roadmap, qHTS and NCGC
Also: nearly all actives have a fitted effect of over 65% in size.
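For activation in this document: cAMP rise lowers the TR-FRET signal in lysed cells with PDE4 inhibitor present; 0% = buffer-only basal and 100% = 29 nM porcine relaxin.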
Potency is read from the fitted curve at half-maximal effect.

| Compound | Potency | activation |
| --- | --- | --- |
| Cc1cccc2cc(C#N)c(SCC(=O)NCc3cccs3)nc12 | 17.3 µM (active) | – |
| CC(=O)Nc1ccc(NC(=O)CSc2ccc3nnc(-c4ccccn4)n3n2)cc1 | – | 26.3% [at 45 µM] (inactive) |
| Cc1ccc(-c2ccc3nnc(SCC(=O)NCC4CCCO4)n3n2)cc1 (stereo not given) | – | -24.9% (inactive) |
| O=C(O)c1cc(-c2ccco2)nc2ccc(Br)cc12 | 19.4 µM (active) | – |
| COC(=O)c1nc2ccc(N3CCOCC3)cc2c(C)c1C(=O)OC | 34.6 µM (active) | – |
| c1ccc(-c2nnc(-c3ccccn3)c(-c3ccccn3)n2)nc1 | – | 0.143% (inactive) |
| CC1(C)Cc2c(sc3c2c2ncnn2c2nnc(SCC(=O)NCc4ccco4)n32)CO1 | 6.16 µM (active) | – |
| Cc1ccc(CN(C)C(=O)c2ccc3c(c2)NC(=O)CS3)o1 | – | -29.9% (inactive) |
| Cc1ccc(CN(C)C(=O)c2ccccc2NC(=O)c2ccccc2)o1 | – | -3.25% [at 125 µM] (inactive) |
| CCN(c1ccccc1)S(=O)(=O)c1ccc(OC)c(NC(=O)C2CC(=O)N(Cc3ccccc3)C2)c1 (stereo not given) | – | -5.54% (inactive) |
| CC1C/C(=N\NC(N)=S)c2cc(Cl)ccc2S1 (stereo not given) | – | 5.78% (inactive) |
| CCN(CC)S(=O)(=O)c1ccc(N2CCOCC2)c(NC(=O)c2cc([N+](=O)[O-])ccc2Cl)c1 | – | 14.6% (inactive) |
| COC(=O)Cn1cnc2c(C#N)c3n(c2c1=O)CCCC3 | 24.5 µM (active) | – |
| O=C(O)c1ccc(CN2C(=O)c3ccc(C(=O)O)cc3C2=O)cc1 | – | 0.0336% (inactive) |
| Cc1cc(NC(=O)c2ccccc2F)nc2c1c(=O)oc1ccccc12 | 17.3 µM (active) | – |
| CC1(C)Cc2c(sc3ncnc(NN)c23)CO1 | – | 25.2% [at 45 µM] (inactive) |
| CN(C)c1ccc2nc3c(=O)[nH]c(=O)nc-3n(CC(O)C(O)C(O)CO)c2c1 (stereo not given) | – | 7.23% (inactive) |
| NC(=S)c1cc2ccc(O)cc2oc1=O | 7.74 µM (active) | – |
| O=C(O)CNC(=O)c1ccccc1NC(=O)c1ccco1 | – | 2.24% [at 125 µM] (inactive) |
| O=C(Oc1ccccc1)Oc1ccc2c(c1)oc(=O)c1ccccc12 | 21.8 µM (active) | – |

| Compound | Potency | activation |
| --- | --- | --- |
| O=C(NCCOC(=O)c1ccc([N+](=O)[O-])cc1)c1cccnc1 | – | 26.3% (inactive) |
| Cn1c(=O)c2c(nc(SCC(=O)N3CCOCC3)n2C)n(C)c1=O | – | 27.2% (inactive) |
| COc1ccc(C(=O)Nc2ccc(S(=O)(=O)Nc3onc(C)c3C)cc2)c(OC)c1 | 5.95 µM (active) | – |
| O=C(Cn1cnc2c(nnn2-c2ccc(F)cc2)c1=O)NCC1CCCO1 (stereo not given) | 8.7 µM (active) | – |
| Nc1nnc(CC(=O)N/N=C/c2ccc(-c3ccc(Cl)cc3Cl)o2)s1 | – | 6.59% (inactive) |
| CCCC(=O)Nc1ncnc2c1ncn2[C@@H]1O[C@@H]2COP(=O)(O)O[C@H]2[C@H]1OC(=O)CCC | 0.774 µM (active) | – |
| O=C(O)CCC(=O)N1CCN(c2nc(-c3ccccc3Cl)c3cc(Br)ccc3n2)CC1 | – | 28.4% [at 45 µM] (inactive) |
| COc1ccc(CC(=O)N/N=C/c2cccnc2)cc1OC | – | -6.39% (inactive) |
| CCc1cc2cc3c(cc2nc1SCC(=O)Nc1nccs1)OCO3 | 17.3 µM (active) | – |
| N#Cc1c(N)nc(SCC(=O)C23CC4CC(CC(C4)C2)C3)c(C#N)c1-c1ccc(Cl)cc1 | 9.74 µM (active) | – |
| Cc1cc(Br)c2nc3c(c(C(=O)O)c2c1)CCCCC3 | 1.94 µM (active) | – |
| Cc1ccccc1NC(=O)CNc1ccccc1C(=O)NCc1ccco1 | – | 5.5% [at 125 µM] (inactive) |
| CN(C)c1ccc(C(=S)N2CCN(S(=O)(=O)c3ccccc3)CC2)cc1 | – | 0.765% (inactive) |
| Cc1ccc(C(=O)Nc2cccc(C(F)(F)F)c2)cc1NC(=O)c1cnnc2ccccc12 | – | 7.81% (inactive) |
| Cc1cc2nc3ccc(=[N+](C)C)cc-3sc2cc1N | – | -10.4% (inactive) |
| CCCC(=O)Nc1ncnc2c1ncn2[C@@H]1O[C@@H]2OP(=O)(O)OC[C@H]2[C@H]1OC(=O)CCC | 0.346 µM (active) | – |
| Cc1ccc2cc(CN(C(=O)c3cccs3)c3ccccc3)c(=O)[nH]c2c1 | – | 2.01% (inactive) |
| Cc1ccc2[nH]c3c(=S)nc[nH]c3c2c1 | 3.88 µM (active) | – |
| Brc1ccc2ncnc(NCc3cccnc3)c2c1 | 38.9 µM (active) | – |
| O=C(Nc1ccccc1C(=O)NCCc1ccc(O)cc1)c1ccco1 | – | -4.47% [at 125 µM] (inactive) |

Source: PubChem BioAssay AID489012 (National Center for Advancing Translational Sciences (NCATS), 2010)
